Experimental data: PubChem BioAssay
Calls of active or inactive are those of the source. Unless noted, the rule behind the calls is not given here.

Key:
[1] = compounds binding Alexa647 anti-His antibody – biochemical, small-molecule microarray, 635 nm fluorescence, artefact control for SMM control protein annotation, primary screen (AID 1128); settings: higher = more signal;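 note: score merges feature fluorescence with signal-to-noise for each printed compound spot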
[2] = tested on: Human papillomavirus type 1a E7 protein (residues 1-88); assay: HPV1a E7 small-molecule binders, primary screen, biochemical, small-molecule microarray, residues 1-88, 635 nm (AID 1129); settings: small-molecule microarray binding, fluorescence 635 nm; higher = more signal
[3] = biological target: Focal adhesion kinase 1 (Homo sapiens) (UniProt Q05397); assay: PTK2 protein binding on printed compound slides – biochemical, small-molecule microarray, 635/667 nm fluorescence, BSA, DTT, primary screen (AID 1130); settings: 635 nm fluorescence, higher = more signal;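 note: composite of spot emission at 667 nm and signal to noise over triplicate slides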
[4] = tested on: Fibrinogen (Alexa647-labelled); assay: Alexa647-fibrinogen binding to printed small molecules – biochemical, small-molecule microarray, 635/667 nm fluorescence, artefact control for SMM control-protein annotation, profiling panel (AID 1131); settings: fibrinogen-A647 binding fluorescence, higher = more signal;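 note: z-score merges 667 nm fluorescence with per-spot signal-to-noise over triplicate slides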
[5] = biological target: Follistatin (Homo sapiens) (UniProt P19883); assay: FST protein binding to printed compounds – biochemical, small-molecule microarray, 635/667 nm fluorescence, primary screen (AID 1132); settings: 635 nm fluorescence, higher = more signal
[6] = biological target: Fibroblast growth factor 2 (Homo sapiens) (UniProt P09038); assay: basic fibroblast growth factor binding to printed compounds – biochemical, small-molecule microarray, 635/667 nm fluorescence, primary screen (AID 1133); settings: FGF2, fluorescence 635/667, higher = more signal
[7] = JC-1 mitochondrial potential readout, lung cancer cells – cell-based, A549, JC-1 fluorescence, basal, 24 h, 100 nL, profiling panel (AID 1138); settings: higher = more signal;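 note: A549 lung adenocarcinoma cells under basal conditions with no added stimulus; test concentration not given here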
[8] = tested on: Lefty1; assay: Lefty1 protein binding to printed compounds – biochemical, small-molecule microarray, 635/667 nm fluorescence, primary screen (AID 1139); settings: fluorescence 635/667, higher = more signal
[9] = tested on: wheat germ agglutinin (Triticum aestivum), Alexa647-labelled; assay: Alexa647-WGA lectin binding to printed small molecules – biochemical, small-molecule microarray, 635/667 nm fluorescence, artefact control for SMM control-protein annotation, profiling panel (AID 1140); settings: WGA-A647 binding, 635 nm fluorescence, higher = more signal;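 note: score merges 667 nm feature emission with signal to noise over triplicate slides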
[10] = biological target: Luciferin 4-monooxygenase (Photinus pyralis) (UniProt P08659); assay: inhibition of purified Photinus pyralis luciferase – biochemical, luminescence, purified enzyme, 2006 set, primary screen (AID 1141); settings: purified firefly luciferase, SteadyGlo luminescence, 30 min; higher = more signal, called active from +8 up or from −8 down;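 note: cell-free assay with purified firefly luciferase at 100 ng per well in PBS; test concentration not given here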
[11] = tested on: Wnt5a (protein binding on small-molecule microarray); assay: small molecules binding Wnt5a protein – biophysical, small-molecule microarray, 635/667 nm fluorescence, primary screen (AID 1142); settings: 635 nm fluorescence, higher = more signal;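 note: fluorescence read at 667 nm with signal to noise per printed feature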
[12] = ATP-based viability of Huh7 replicon cells – cell-based, CellTiter-Glo luminescence, basal, 48 h, cytotoxicity control for HCV replication inhibitor project, primary screen (AID 1143); settings: higher = more signal, called active from +8 up or from −8 down;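 note: Huh7 hepatoma cells carrying a hepatitis C replication reporter with no stimulus; test concentration not given here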
[13] = Pseudomonas biofilm growth suppression – PAO1 strain, BacTiter-Glo luminescence, LB-PBS, primary screen (AID 1144); settings: P. aeruginosa PAO1 biofilm, 12 h, higher = more signal
[14] = basal CRE-LacZ reporter activity in PC12 – cell-based, unstimulated, primary screen (AID 1145); settings: no forskolin, luminescence, 4.5 h, higher = more signal, called active from +8 up or from −8 down
[15] = forskolin-driven CRE-LacZ activity in PC12 – cell-based, CRE-LacZ reporter, forskolin-stimulated, primary screen (AID 1146); settings: luminescence, 4.5 h, higher = more signal, called active from +8 up or from −8 down;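 note: PC12 cells with 6xCRE LacZ reporter stimulated by forskolin 10 µM; beta-galactosidase reporter signal reflecting CREB driven transcription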
[16] = biological target: Streptavidin (Streptomyces avidinii) (UniProt P22629); assay: compounds binding control protein streptavidin – biophysical, small-molecule microarray, 635/667 nm fluorescence, artefact control for SMM compound annotation, primary screen (AID 1147); settings: higher = more signal;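 note: signal reflects streptavidin binding to arrayed compounds as a control protein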
[17] = probe aInhba binding on compound microarray – biochemical, small-molecule microarray, 635/667 nm fluorescence, primary screen (AID 1148); settings: higher = more signal;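 note: score merges 667nm spot fluorescence with signal-to-noise for antibody binding to printed compounds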
[18] = biological target: Torsin-1A (Homo sapiens) (UniProt O14656); assay: TOR1A wild-type binding on microarray – cell lysate, small-molecule microarray, lysate, 635/667 nm, primary screen (AID 1149); settings: COS7 hTOR1A-WT lysate, 635 nm fluorescence, higher = more signal
[19] = biological target: Torsin-1A (Homo sapiens) (UniProt O14656); assay: torsin A mutant lysate binding on microarrays – cell lysate, small-molecule microarray, COS7 lysate, 635/667 nm fluorescence, primary screen (AID 1150); settings: COS7 hTOR1A mutant lysate, 635 nm fluorescence, higher = more signal;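 note: score pools 667 nm emission and signal to noise measuring lysate protein binding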
[20] = tested on: Sonic hedgehog protein (Shh); assay: Sonic hedgehog microarray binding compounds – biochemical, small-molecule microarray, 635/667 nm fluorescence, primary screen (AID 1151); settings: 635 nm fluorescence, higher = more signal;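 note: Shh protein binding to compounds spotted on small-molecule microarray slides; score combines spot fluorescence intensity with signal-to-noise across triplicate slides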

Torsin-1A (Homo sapiens), sequence (O14656 whole entry, looked up): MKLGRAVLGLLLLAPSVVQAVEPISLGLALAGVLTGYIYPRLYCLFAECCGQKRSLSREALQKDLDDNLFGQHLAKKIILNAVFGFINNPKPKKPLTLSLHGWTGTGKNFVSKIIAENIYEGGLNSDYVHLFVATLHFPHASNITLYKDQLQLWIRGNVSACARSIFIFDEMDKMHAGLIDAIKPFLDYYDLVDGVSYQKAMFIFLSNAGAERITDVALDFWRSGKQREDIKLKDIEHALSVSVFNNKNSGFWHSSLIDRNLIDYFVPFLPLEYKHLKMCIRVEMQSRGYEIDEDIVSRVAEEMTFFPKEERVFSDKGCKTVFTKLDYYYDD
Focal adhesion kinase 1 (Homo sapiens), sequence (Q05397 whole entry, looked up): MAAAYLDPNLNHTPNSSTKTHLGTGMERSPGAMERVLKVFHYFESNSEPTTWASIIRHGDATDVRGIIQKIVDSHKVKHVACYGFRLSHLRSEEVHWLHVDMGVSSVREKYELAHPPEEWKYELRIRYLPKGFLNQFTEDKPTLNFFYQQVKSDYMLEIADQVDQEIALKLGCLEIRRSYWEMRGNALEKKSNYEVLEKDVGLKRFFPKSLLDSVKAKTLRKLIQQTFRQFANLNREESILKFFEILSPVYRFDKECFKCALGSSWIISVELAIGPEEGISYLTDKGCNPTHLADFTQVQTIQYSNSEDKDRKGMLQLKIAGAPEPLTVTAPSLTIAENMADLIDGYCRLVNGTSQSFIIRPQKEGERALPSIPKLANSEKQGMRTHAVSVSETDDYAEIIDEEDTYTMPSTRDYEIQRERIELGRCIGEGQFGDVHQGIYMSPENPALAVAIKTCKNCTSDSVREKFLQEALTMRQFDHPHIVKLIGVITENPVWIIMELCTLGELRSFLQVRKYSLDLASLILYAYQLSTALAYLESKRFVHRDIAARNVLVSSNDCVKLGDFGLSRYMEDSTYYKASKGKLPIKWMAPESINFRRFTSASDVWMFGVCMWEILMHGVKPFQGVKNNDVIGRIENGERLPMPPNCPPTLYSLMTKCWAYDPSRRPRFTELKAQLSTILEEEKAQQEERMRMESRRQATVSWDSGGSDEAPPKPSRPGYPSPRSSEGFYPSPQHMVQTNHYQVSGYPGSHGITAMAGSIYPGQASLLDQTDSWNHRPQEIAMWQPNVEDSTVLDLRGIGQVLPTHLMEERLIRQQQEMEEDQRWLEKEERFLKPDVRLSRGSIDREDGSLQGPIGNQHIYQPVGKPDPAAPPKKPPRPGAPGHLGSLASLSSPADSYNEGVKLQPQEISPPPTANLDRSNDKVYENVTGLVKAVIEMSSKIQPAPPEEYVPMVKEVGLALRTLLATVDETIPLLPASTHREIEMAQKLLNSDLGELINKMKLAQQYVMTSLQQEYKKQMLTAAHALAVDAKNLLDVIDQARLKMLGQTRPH
Streptavidin (Streptomyces avidinii), sequence (P22629 whole entry, looked up): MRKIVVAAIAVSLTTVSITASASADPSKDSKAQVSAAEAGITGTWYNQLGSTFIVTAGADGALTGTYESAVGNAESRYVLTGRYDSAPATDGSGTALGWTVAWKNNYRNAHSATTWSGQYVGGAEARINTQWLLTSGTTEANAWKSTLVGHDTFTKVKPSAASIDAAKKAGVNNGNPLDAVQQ
Follistatin (Homo sapiens), sequence (P19883 whole entry, looked up): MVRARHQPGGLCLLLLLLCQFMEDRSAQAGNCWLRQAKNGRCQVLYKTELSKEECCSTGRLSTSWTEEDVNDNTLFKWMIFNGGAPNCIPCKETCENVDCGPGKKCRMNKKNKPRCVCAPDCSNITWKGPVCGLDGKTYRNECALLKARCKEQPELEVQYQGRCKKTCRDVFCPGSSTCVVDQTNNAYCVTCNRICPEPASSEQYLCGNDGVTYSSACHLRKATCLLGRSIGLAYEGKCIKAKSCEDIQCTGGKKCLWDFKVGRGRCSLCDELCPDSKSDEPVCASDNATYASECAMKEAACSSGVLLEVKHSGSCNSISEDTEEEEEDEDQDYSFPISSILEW
Fibroblast growth factor 2 (Homo sapiens), sequence (P09038 whole entry, looked up): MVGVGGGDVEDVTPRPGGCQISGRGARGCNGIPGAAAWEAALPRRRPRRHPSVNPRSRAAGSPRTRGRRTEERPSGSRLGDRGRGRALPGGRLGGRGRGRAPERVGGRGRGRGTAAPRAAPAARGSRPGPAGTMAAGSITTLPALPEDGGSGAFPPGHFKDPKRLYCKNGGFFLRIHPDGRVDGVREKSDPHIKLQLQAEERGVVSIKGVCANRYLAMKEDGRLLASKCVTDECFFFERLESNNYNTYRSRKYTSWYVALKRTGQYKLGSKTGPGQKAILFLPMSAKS
Luciferin 4-monooxygenase (Photinus pyralis), sequence (P08659 whole entry, looked up): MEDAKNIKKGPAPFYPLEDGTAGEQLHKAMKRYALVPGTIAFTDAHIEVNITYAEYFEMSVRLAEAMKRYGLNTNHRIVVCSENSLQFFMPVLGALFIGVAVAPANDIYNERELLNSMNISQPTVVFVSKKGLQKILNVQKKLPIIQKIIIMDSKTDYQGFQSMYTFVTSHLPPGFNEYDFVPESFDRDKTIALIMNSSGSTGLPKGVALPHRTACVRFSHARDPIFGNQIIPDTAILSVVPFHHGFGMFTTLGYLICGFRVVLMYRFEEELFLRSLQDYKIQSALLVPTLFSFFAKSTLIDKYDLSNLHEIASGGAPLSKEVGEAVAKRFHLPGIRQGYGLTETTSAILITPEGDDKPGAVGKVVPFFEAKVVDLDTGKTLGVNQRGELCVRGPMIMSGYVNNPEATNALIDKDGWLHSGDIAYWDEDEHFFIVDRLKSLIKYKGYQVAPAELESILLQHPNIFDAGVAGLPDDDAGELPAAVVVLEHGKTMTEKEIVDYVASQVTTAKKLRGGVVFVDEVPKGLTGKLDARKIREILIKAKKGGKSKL

Row | SMILES | composite z-score [1] | composite z-score [2] | composite z-score [3] | composite z-score [4] | composite z-score [5] | composite z-score [6] | z-score [7] | composite z-score [8] | composite z-score [9] | z-score [10] | composite z-score [11] | z-score [12] | z-score [13] | z-score [14] | z-score [15] | composite z-score [16] | composite z-score [17] | composite z-score [18] | composite z-score [19] | composite z-score [20]
1 | C=CCC(OC(C)=O)[C@@H]1[C@@H](N(Cc2cccc3ccccc23)C(=O)c2ccc(C)cc2)c2cc(OCCCO)ccc2N1C(=O)Cc1ccc(OC)cc1 (stereo not given in full) | 0.0508 | -0.0914 | 0.183 | 0.342 | 0.695 | -0.148 | 1.3 | 0.203 | 0.275 | 0.0544 (inactive) | -0.0466 | -0.798 (inactive) | -0.738 (inactive) | -0.402 (inactive) | -0.281 (inactive) | 0.547 | -0.189 | 0.291 | 0.553 | 0.562
2 | CCOC(=O)C1=CCC(c2ccc(C#N)cc2)N(S(=O)(=O)c2ccc(C)cc2)C1 (stereo not given) | 1.64 | 1.2 | 0.047 | 0.824 | 0.552 | 0.168 | -0.142 | -0.303 | 1.19 | 0.115 (inactive) | 0.445 | -4.77 (inactive) | -0.0317 (inactive) | 0.22 (inactive) | -0.986 (inactive) | 1.87 | 0.211 | 0.375 | 0.709 | 0.409
3 | COc1ccc(C#Cc2ccc3c(c2)[C@]2(C(=O)N3)[C@H](C(=O)NC[C@H](O)c3ccccc3)[C@H]3C(=O)O[C@H](c4ccccc4)[C@H](c4ccccc4)N3[C@@H]2c2ccccc2OCCO)cc1 | 1.05 | 1.19 | 0.686 | 0.844 | 1.09 | 0.604 | -1.79 | 1.42 | 0.855 | -0.361 (inactive) | 0.0762 | -5.79 (inactive) | -0.494 (inactive) | -0.463 (inactive) | -0.336 (inactive) | 0.924 | 0.421 | 0.123 | 0.535 | 1.68
4 | CC1=C2[C@@H](CCc3ccccc3)OB(O)C[C@@H]2n2c(=O)n(-c3ccccc3)c(=O)n2C1 | 0.324 | 0.479 | 0.233 | 0.923 | 0.794 | 0.618 | 0.235 | 0.897 | 0.0099 | -0.85 (inactive) | 0.207 | -0.382 (inactive) | 0.909 (inactive) | 0.402 (inactive) | -0.826 (inactive) | 0.156 | -0.0405 | 0.0316 | 0.111 | 0.724
